“And” between values parts separate entries of the source, which are not always exact repeats. Identical values can stand only once. The panel holds about 83,000 compounds, 20% with a hit somewhere; the sample as a whole holds those more often.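 Compound tested at a single concentration for 48 hours in 96-well plates; a percent growth value below 10 was scored as active.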 A number with no mark means an inactive call. The source made the active and inactive calls. Where a SMILES comes first, the peptide text is derived from it. [ ]: non-standard residue; d: D form. ξ: configuration not given here. ξV = CC(C)C(N)C(=O)O
test system: DU-145 prostate; test: NCI-60 one-dose screen, 48 h (100 = growth as untreated, 0 = no growth, -100 = all killed); settings: 10 µM unless noted

Structure (SMILES) | growth
NNc1ccc2ccccc2c1 | 98.5% and 111%
NC1=C(Cl)C(=O)c2ccccc2C1=O | 27.1%
Nc1ccc2cc3ccc(N)cc3nc2c1 | 112% and 24.3%
CO[C@H](C(=O)[C@@H](O)[C@@H](C)O)[C@@H]1Cc2cc3cc(OC4CC(OC5CC(O)C(O)C(C)O5)C(O)C(C)O4)c(C)c(O)c3c(O)c2C(=O)[C@H]1OC1CC(OC2CC(OC3CC(C)(O)C(O)C(C)O3)C(O)C(C)O2)C(O)C(C)O1 (stereo partly specified) | 24.7%
CCC(C)(C)c1cc(O)c(C(C)(C)CC)cc1O | 76.5%
Cc1cc(NS(=O)(=O)c2ccc(N=Nc3cc(N=Nc4ccc(S(=O)(=O)Nc5cc(C)nc(C)n5)cc4)c4c(NC(=O)C(Cl)Cl)cccc4c3OC(=O)C(Cl)Cl)cc2)nc(C)n1 (tested in a mixture with another compound) | 118% and 110%
O=C(Nc1ccc(C(=O)O)c(O)c1)c1ccccc1 | 108% and 126%
CC(=O)Nc1cc(C)ccc1C | 112%
CCCCCCCCCCCCCCCCCCOCC(COP(=O)([O-])OCC[N+](C)(C)C)OC (stereo unspecified) | 129%
CCCC1CCC(=C2C(=O)CCC2=O)O1 (stereo unspecified) | 102% and 92.3%
COC(=O)C1C(O)C(C)C(O)C(C)C=C(C)C2=C3C(=C(C)C(=O)c4c(O)c(c(C)c(OC(C)=O)c43)NC(=O)C(C)=C/C=C\C(C)C(O)C(C)C1O)OCO2 (stereo unspecified) | 115%
CCCCCCCCCCSC(=N)N | 79.9%
CS(=O)(=O)OC1CC(n2ccc(=O)[nH]c2=O)OC1COC(c1ccccc1)(c1ccccc1)c1ccccc1 (stereo unspecified) | 99.8%
Clc1cc(Cl)c(Cl)nn1 | 115%
OCC(O)C(O)C(O)C(/C=N/Nc1ccccc1)=N/Nc1ccccc1 (stereo unspecified) | 89.1%
CSC1SCC2C(=O)N(C)C(C(C)C)C(=O)OCC(NC(=O)c3cnc4ccccc4n3)C(=O)NC(C)C(=O)N(C)C1C(=O)N(C)C(C(C)C)C(=O)OCC(NC(=O)c1cnc3ccccc3n1)C(=O)NC(C)C(=O)N2C (stereo unspecified) | -19.5% (active)
COc1cccc2c1C(=O)c1c(O)c3c(c(O)c1C2=O)C[C@@](O)(C(C)=O)C[C@@H]3OC1CC(N)C(O)C(C)O1 (stereo partly specified) | -11.4% (active)
CCCCCCCCCCCC[N+](C)(C)Cc1ccccc1 | 24.8%
CC(=O)OCC(OC(C)=O)C(OC(C)=O)C(OC(C)=O)C(OC(C)=O)C(/C=N/Nc1ccccc1)=N/Nc1ccccc1 (stereo unspecified) | 78.4%
Clc1ccc(/C=C/c2ccccn2)c(Cl)c1 | 116%
CC(C)(C)CC(C)(C)c1ccc(OCCO)cc1 | 111%
CCCCCCCCCCCCSC(=NC)NC | 41.3% and 75.6%
O=C1NC(=O)c2cc([N+](=O)[O-])ccc21 | 112%
O=C(/C=C/c1ccccn1)c1ccccc1 | 60.5%
CC(C)C(NC(=O)CN)C(=O)O (stereo unspecified) (H-Gly-[ξV]-OH) | 107% and 110%
CCN(CC)c1ccc(NC(C(=O)c2ccccc2)c2ccccc2)cc1 (stereo unspecified) | 24.4%

From PubChem BioAssay (NCI)
